Compounds with a hit are over-represented: about 13% of the library has one in this group of screens.
Shiga inhibitor: inhibitors of Shiga toxin in Vero cells; Vero cells, Shiga toxin protein synthesis inhibition reporter; inhibition, % at 38.7 µM; actives 9.2% (n = 290,000); AID 2315; in the data active = inhibition mostly above about 28%, no sharp cut-off; inactive = mostly below about 43%; note: 0% is about no effect
FMDV inh: antivirals against foot and mouth disease virus. FMDV antiviral cell-based qHTS. Potency, µM (series often up to 57.9 µM), for the others: top-dose activity change, negative = inhibition, actives largely listed as inhibitors. actives 1.2% (n = 410,000). AID 1159524; calls by dose curve; tested in HEK293T cells; note: read-out not given here; potency is the fitted concentration of half-maximal effect; % is set by controls: 0 for no effect and ±100 for the full control effect; nearly all actives have a fitted effect of over 45% in size
LASV entry inh: inhibitors of Lassa virus binding or cell entry; AID 540256; Lassa virus pseudotype entry inhibition, cell reporter; Potency, µM (top dose mostly 37.9 µM), without a hit: at the highest dose activity change, negative = inhibition, most hits filed as inhibitors; actives 1.2% (n = 300,000); calls by dose curve; tested in HEK293 cells; note: potency is the fitted concentration of half-maximal effect; % is set by controls: 0 for no effect and ±100 for the full control effect; nearly all actives have a fitted effect of over 50% in size
MARV entry inh: inhibitors of Marburg virus binding or cell entry; Marburg virus pseudotyped entry inhibition, cell reporter; Potency, µM (titrated, usually from 37.8 µM), without a hit: top-dose activity change, negative = inhibition, usual class: inhibitors; actives 1.8% (n = 300,000); AID 540276; calls by dose curve; tested in HEK293 cells; note: potency is the fitted concentration of half-maximal effect; % is set by controls: 0 for no effect and ±100 for the full control effect
HCV inh: inhibitors of hepatitis C virus infection | AID 651820 | actives 3.4% (n = 340,000) | Potency, µM (highest dose often 41.8 µM), for inactives: at the top dose activity change, negative = inhibition, most hits filed as inhibitors | Huh7.5.1 HCVcc-Cre infection, luciferase reporter, 44 h; active = well fitted inhibition curve with a large enough effect; inconclusive = small, poorly fitted or top-dose-only effect, or another doubt; inactive = no such curve, though single readings can be large or run the other way; note: potency is the fitted concentration of half-maximal effect; % is set by controls: 0 for no effect and ±100 for the full control effect
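Reporter virus HCVcc-Cre (~0.5 moi) infects cells exposed to compound; seeding density 1,000 cells/well with 4 h settling beforehand. Luminescence, 15 sec read, taken 44 h post-infection following a 15 min RT substrate incubation.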
CHX counter: counter-screen for Shiga toxin inhibitors: cycloheximide protein synthesis inhibition; AID 2314; cell reporter, cycloheximide protein synthesis inhibition counterscreen; max response, %; actives 12% (n = 300,000); in the data active = max response mostly above about 13%, no sharp cut-off; inactive = mostly below about 14%; note: read at 38.3 µM for the half of the compounds with a filed dose; 0% is about no effect
An asterisk follows results filed as active; u = inconclusive; x = no result given; ! = not confirmed by another sample; [ ] = remark or other dose.

SMILES | Shiga inhibitor | FMDV inh | LASV entry inh | MARV entry inh | HCV inh | CHX counter
O=C1N/C(=C\c2ccccc2)c2ccccc21 | 57* | 37% | 10% | u | 7.1µM* | 27*
CSc1nnc(-c2sc3cc(C(F)(F)F)cnc3c2-c2ccccc2)n1C | -11 | -19% | u | 1.6µM* | u | 1
Cc1ccc2c(c1)CCCN2C(=O)Nc1ccc2c(c1)OCO2 | 30* | 14% | 2% | 3%[46.1 µM] | -28% | 46*
CS(=O)(=O)N1CCN(C(=O)C(Sc2ccccc2)c2ccccc2)CC1 (stereo not drawn) | -17 | -18% | -5% | 4% | -5% | -2
O=C(CCS(=O)(=O)c1ccccc1)Nc1nc2ccc(F)cc2s1 | x | 11% | -8% | -10% | 5% | x
Cc1c(S(=O)(=O)N2CCN(c3cccc(Cl)c3)CC2)c(=O)n(C)c(=O)n1C | -35 | -24% | -3% | -1% | x | -4
CN1CC2([N+](=O)[O-])CC=C(OCCO)C([N+](=O)[O-])(C1)C2 (stereo not drawn) | -4 | -20% | 7% | u | 19% | -2
Cc1cc(C(=O)OCc2nnc(-c3ccccc3)o2)c(C)n1-c1ccccc1 | 154 | u | u | -30% | 14µM* | 2
Cc1nn(C(=O)c2cc3sccc3[nH]2)c(C)c1C | 92* | x | u | 13% | -17% | 43*
COc1ccc2nc(Nc3ccccc3OC)sc2c1 | 90* | -24% | u | u | -14% | 32*
Clc1ccc(CNc2ncnc3onc(-c4ccc(Cl)cc4)c23)cc1 | x | -28% | -14%[46.1 µM] | u | x | x
CCOC(=O)c1cc(-c2ccc(N)cc2)sc1N | 66* | 42% | -28% | -24% | u | 54*
c1ccc(CNc2oc(-c3ccccc3)nc2-c2cccc3ccccc23)cc1 | x | x | x | -27%[14.2 µM] | x | x
O=C(CCS(=O)(=O)c1ccccc1)Nc1nc2cc3c(cc2s1)OCO3 | 55 | 7% | -11%[46.1 µM] | -3%[46.1 µM] | 0% | 34*
CC(=O)NC(CC(=O)OC(C)C(=O)Nc1ccc(Cl)cn1)c1ccccc1 (stereo not drawn) | x | -2% | -1% | -1% | 0% | x
O=C1OCC/C1=C1/NCCNC1=O | x | -7% | x | x | x | x
Cc1c(C(=O)Nc2nc3ccccc3[nH]2)oc2c(Cl)cccc12 | 76* | 35% | u | 9%[46.1 µM] | -19% | 32*
CCCCCn1c(N)c(C(=O)NCCN2CCOCC2)c2nc3ccccc3nc21 | -2 | u | u | u | -5% | 6
Cc1noc(C)c1COC(=O)c1cc(C)n(-c2ccccc2)c1C | 38* | -4% | -51% | -29% | 10µM* | 51*
COC(=O)c1cccc(Nc2c(-c3ccc(O)cc3)nc3nc[nH]n23)c1 | x | -8% | -18%[46.1 µM] | x | x | x
O=Cc1cc(-c2ccccc2)[nH]c1-c1ccccc1 | x | 23% | 21%[46.1 µM] | 9%[46.1 µM] | -7% | 24*
N/C(=N\OC(=O)N1CCOCC1)c1ccc(Br)cc1 | 62 | 26% | x | x | u | 53*
O=C(CN1CCN(C(=O)c2ccco2)CC1)Nc1ccccc1 | -1 | 21% | -6%[46.1 µM] | -2%[46.1 µM] | -18% | -8
CN(C)c1nc(NCc2ccccc2)nc(SCC(=O)Nc2ccc(Cl)c(Cl)c2)n1 | -4 | u | -21% | 12µM* | u | 0
COc1ccc(-c2cc(C)no2)cc1S(=O)(=O)N1CCCN(Cc2ccc(F)cc2)C1 | 7 | -8% | x | x | u | -3
SMILES | Shiga inhibitor | FMDV inh | LASV entry inh | MARV entry inh | HCV inh | CHX counter
Cc1ccc(S(=O)(=O)N2CCCCC2)cc1NC(=O)COc1ccccc1F | -12 | -28% | -24%[46.1 µM] | -15%[46.1 µM] | u | 0
Cc1ccc(-n2c(N)c(-c3nc4ccccc4n3C)sc2=S)cc1 | 18 | 25% | -2% | u | -28% | 11*
O=C(CN1C(=O)C(c2ccc(F)cc2)=NC12CCCC2)Nc1ccc(F)cc1 | -22 | u | x | x | 2.5µM* | 2
CC1CCN(c2ccc(C(F)(F)F)cc2N)CC1 | 34 | -1% | 0% | 21% | 21% | 17*
COc1ccc(Oc2ncnc3c2oc2ccccc23)cc1 | x | 18% | -6%[46.1 µM] | x | x | x
O=C(CN1CCN(c2ccccn2)CC1)Nc1ccc(F)cc1F | 50* | 29% | x | x | 14% | 20*
Cn1c(-c2ccccc2)nc2cnccc21 | 11 | -2% | x | x | -4% | 11
COc1ccc(C2/C=C\CN(C(=O)Nc3ccccc3-c3ccccc3)CC(=O)N2Cc2ccc(F)cc2)cc1 (stereo not drawn) | 152*! | -23% | x | x | u | 62*!
Cc1c(C(=O)Nc2nc3ccccc3[nH]2)oc2ccccc12 | 100* | -27% | u | u | u | 47*
N#Cc1cnn(-c2ccccc2)c1N | -8 | x | u | 11% | u | -6
Cn1c(=O)cc(SCC(=O)Nc2ccccn2)c2ccccc21 | -5 | 10% | 0% | 0% | 0% | -4
COc1cc(/C=C/C(=O)O[C@H]2[C@H](O[C@@H]3O[C@@H](C)[C@H](O)[C@@H](O)[C@H]3O)[C@@H](O)[C@H](OCCc3ccc(O)c(OC)c3)O[C@@H]2CO)ccc1O | x | -13% | x | x | 22% | x
COc1ccccc1N1CCN(C(=O)CSc2ccccc2)CC1 | 65* | -7% | -3% | -5% | 6% | 27*
Cc1ccc(-c2cc(=O)c3cc(C)ccc3[nH]2)cc1 | 59*! | -45% | 15µM* | 8.2µM* | u | 43*!
S=C(c1ccc(Cl)cc1)N1CCOCC1 | -13 | 1% | -1% | 2% | 7% | -5
CCCN(CCC)C1Sc2ccc(C(=O)OC)cc2NC1=O (stereo not drawn) | 14 | -8% | -16%[14.3 µM] | -10% | x | -3
Cc1cccc(C(=O)Nc2nnc(-c3ccc(C(C)(C)C)cc3)s2)c1 | 46 | 39% | u | -29% | u | 19*
O=C(NCCCCCCNC(=O)c1ccccc1O)c1ccccc1O | 8 | u | 20% | u | 10µM* | 10
O=[N+]([O-])c1ccc(CNc2ccc(F)cc2)s1 | -10 | u | -16% | u | 3% | -1
COc1ccccc1Oc1ncnc2c1oc1ccccc12 | 23 | -9% | -27% | -18% | -27% | 21*
c1ccc(CCNc2c3c(nc4ncnn24)CCC3)cc1 | 8 | u | -46%[14.3 µM] | -14% | x | 5
CN(C)C(=O)/C(=C\c1cccc(Oc2ccccc2)c1)NC(=O)c1ccccc1 | 3 | -21% | 9% | 1% | 8% | -1
O=C(CN1CCN(c2ccccn2)CC1)Nc1ccc2ccccc2c1 | 60* | 14% | -10% | u | 9% | 45*
Clc1ccccc1-c1nccc(NCc2cccs2)n1 | x | 15% | x | x | x | x
O=C(CN1CCN(c2ccccn2)CC1)Nc1cc(F)ccc1F | -1 | -11% | 15%[46.1 µM] | -11%[46.1 µM] | 6% | -4
Cc1ccc(NC(=O)CN(C)CC(=O)Nc2ccc3c(c2)OCO3)cc1 | x | -16% | x | x | x | x
O=C(CN1CCN(C(=O)c2ccco2)CC1)Nc1ccc(F)cc1F | 36* | 22% | u | u | 6% | 24*

Screening data: PubChem BioAssay, National Center for Advancing Translational Sciences (NCATS)
